Molecules are shown by their SMILES.

In ChEMBL document CHEMBL3988442, “University of Dundee, Small-Polar-MMV Screening Library” (2021) one finds Percent Effect data, which are given here for 40 compounds.

This assay concerns the target AMP-activated protein kinase, AMPK (Homo sapiens) (UniProt P54646+O43741+P54619+Q9UGJ0+Q9Y478+Q13131+Q9UGI9). Put plainly: AMP-dependent Kinase enzyme assay. An in vitro enzyme assay that detects ADP turnover that is directly proportional to AMPK activity. This uses naive AMPK that is activated during the assay with MK-8722. The format is functional. More on the design: scale not given: direction of the effect not stated beside the values. Conditions: 30 µM.
As for `CC(C)Cc1cc(CNC(=O)c2cccc3c2OCC3)no1`, the Percent Effect came out at 3.36%.
Then `CC1CCN(c2ncc(-c3ccccc3F)c(-c3nccn3C)n2)CC1`, with 15.2%; and `O=C(NCc1nncn1C1CC1)c1ccccc1OCC1CC1`, with 1.41%.
Then `COc1ccc(C(C)NCCc2ccc(NC(C)=O)cc2)c(OC)c1` (stereo not given), with 8.45%.
On to `Cc1csc(C(=O)N2CCC(S(C)(=O)=O)CC2)c1`, for which the Percent Effect is -2.86%.
`COCCC(=O)NCCc1nc2cc(-c3ccc(OC)cc3)ncn2n1`: the Percent Effect came out at 20%.
Then `CC(C)N1CC(c2ccnc(Nc3nccs3)n2)C1`, with 13.4%; and `COc1cc(F)ccc1NC(=O)NCCNC(=O)OC(C)(C)C`, with -6.81%; and `O=C(CCn1cnnn1)N1CCCC(CO)(CCc2ccccc2)C1` (stereo not given), with 6.31%.
Under `CCOCCC(=O)Nc1cccc(Cl)c1COC` stands -0.185%.
With `CC(CC(=O)c1ccco1)NC(=O)c1ccccn1` (stereo not given), the Percent Effect is -8.76%.
`COc1ccc(CC(C)Nc2cccc(SC)c2)cc1` (stereo not given): the Percent Effect was -5.64%.
`CCN1CCC(CC(=O)NCc2nc(C)cc(C)n2)CC1`: the Percent Effect was 9.34%.
Turning to `COC(=O)C1CN(Cc2cc(F)ccc2Br)CCO1` (stereo not given), the Percent Effect is -6.48%.
Turning to `COC(=O)CC1CSCCN1C(=O)CCc1c(C)nn(C)c1C` (stereo not given), the Percent Effect stood at 5.71%.
`CN(C)c1cccc(C(=O)N2CCn3c(nnc3C3CC3)C2)c1`: the Percent Effect is -2.33%.
In the case of `CSCCC1c2nc[nH]c2CCN1Cc1[nH]c2ccc(F)cc2c1C` (stereo not given), the Percent Effect worked out at 2.26%.
For the compound `COc1ccc(C2CCN(S(=O)(=O)CCCC#N)CC2)cc1`, the Percent Effect is -2.21%.
Turning to `Cc1cc(CN(C)C(=O)CC(C)C)no1`, the Percent Effect stood at 0.491%.
Then `CS(=O)(=O)N1CCCCC1c1ccc(Nc2cnccn2)nc1` (stereo not given), with 4.25%.
Take `CCc1ccc(-c2noc(Cn3nc(C(N)=O)ccc3=O)n2)cc1`: the Percent Effect is -8.7%.
On to `CCC[C@H]1CN(Cc2cc(C#N)n(C)c2C)C[C@@H]1NS(=O)(=O)CC`, for which the Percent Effect was -157%.
As for `Cc1nc(C)c(C(=O)N2CCCc3c(F)cccc32)o1`, the Percent Effect was -0.713%.
For the compound `CCN(C)C[C@@H]1CN(C(=O)c2cc(C(F)(F)F)n[nH]2)C[C@@H]1CO`, the Percent Effect was 7.62%.
Under `CSCCC(NC(=O)c1ccccc1)C(=O)N(C)Cc1ccsc1` (stereo not given) stands -4.15%.
Under `Cc1cc(C(F)(F)F)nc(CNC(=O)CCn2cccn2)n1` stands 12.2%; under `COc1cccc(-c2ncc(CN3CC[C@H](CO)[C@@H](O)C3)s2)c1`, -0.478%; under `COC(=O)c1ccc(CCn2cnc(C#N)n2)cc1`, -2.56%.
In the case of `COCCCC1(CO)CCCN(C(=O)c2cnc3c(c2)CCCC3)C1` (stereo not given), the Percent Effect is -2.32%.
Take `CCOCCN1CCN(c2ccc(C#N)cn2)CC1`: the Percent Effect is 1.16%.
Turning to `NC1CCCN(Cc2cccc(C(F)(F)F)c2)C1=O` (stereo not given), the Percent Effect is -0.911%.
Then `CC(C)(O)CCc1cccc(C(=O)NCc2nccs2)c1`, with 0.5%.
Consider `CN(CCc1ccccn1)C(=O)c1cccs1`, for which the Percent Effect came to 6.23%.
In the case of `Fc1ccc(COCC2CCN(Cc3ccccn3)CC2)cc1`, the Percent Effect came to 1.48%.
In the case of `Cc1nccn1[C@@H]1CC[C@@H](N(C)S(=O)(=O)c2ccccc2F)[C@H]1O`, the Percent Effect amounted to 5.86%.
`COc1nccc(N2CC[C@@H](N3CCCCCC3)[C@H](O)C2)c1C#N`: the Percent Effect was -1.86%.
`CSCCC(NC(N)=O)C(=O)NCc1cnn(-c2ccccc2)c1` (stereo not given): the Percent Effect was -5.05%.
For the compound `CC(C)C(C(N)=O)c1cccc(Cl)c1` (stereo not given), the Percent Effect is -2.67%.
Take `CN1CCOC(CNC(=O)CCCc2ccccc2)C1` (stereo not given): the Percent Effect was -9.04%.
For `CN(C)S(=O)(=O)c1ccc(=O)n(CC2CCCCO2)c1` (stereo not given), the Percent Effect was 8.37%.
